# Assay results reported in the supplement of paper PMC10981050.
# Where a name gives a salt, the structure may show the parent alone.
# Test system: MARIMO
# Test: cell viability relative to vehicle control; higher = less cytotoxic
# Settings: 10 µM; SRSF2 genotype: SRSF2 P95H/wt
# How it was run: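 CRISPR-edited SRSF2 P95 mutant and isogenic wild-type clones of four leukaemia lines were screened against Selleck bioactive, kinase and epigenetic probe libraries, with identity-inconsistent compounds removed. Compounds were acoustically dispensed into 384-well plates at a single 10 µM dose, with 2000 cells in 50 µL medium per well. After 48 h, supernatant was removed and CellTiter-Glo luminescence was read. Viability was expressed as percent of the on-plate DMSO vehicle control, analysed in Genedata Screener.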
row,SMILES,cell viability
1,COc1cc(C(=O)N(CCCc2ccccc2)Cc2ccc(CC(=O)O)cc2)cc(OC)c1C,105%
2,Oc1ccc(OC2CCCCO2)cc1 (stereo not drawn) [Deoxyarbutin],84.6%
3,NS(=O)(=O)c1ccccc1 [Benzenesulfonamide],97.9%
4,COc1ccc([C@@H]2CC(=O)c3c(O)cc(O[C@@H]4O[C@H](CO)[C@@H](O)[C@H](O)[C@H]4O[C@@H]4O[C@@H](C)[C@H](O)[C@@H](O)[C@H]4O)cc3O2)cc1 [Poncirin],97.8%
5,CC(=O)Oc1cc(C(F)(F)F)ccc1C(=O)O [Triflusal],98.9%
6,OC1OC[C@@H](O)[C@@H](O)[C@@H]1O (stereo partly drawn) [D(-)-Arabinose],110%
7,CC[C@@H]([C@H](C)O)n1ncn(-c2ccc(N3CCN(c4ccc(OC[C@@H]5CO[C@@](Cn6cncn6)(c6ccc(F)cc6F)C5)cc4)CC3)cc2)c1=O [Posaconazole],55.6%
8,Nc1nc(-c2nn(Cc3ccccc3F)c3ncccc23)ncc1C1CC1,103%
9,COc1cc2c(cc1OC)[C@@H](Cc1ccc(O)c(Oc3cc4c(cc3OC)CCN(C)[C@@H]4Cc3ccc(O)cc3)c1)N(C)CC2 [Liensinine],63.3%
10,NC(=O)c1cnccn1 [Pyrazinamide (Pyrazinoic acid amide)],104%
11,CC(C)(C)NS(=O)(=O)c1cncc(-c2cc(F)c3nc(N)nn3c2)c1,93.8%
12,CC(=O)O[C@@H]1C[C@@]23C[C@@]24CC[C@H](O[C@@H]2OC[C@@H](O)[C@H](O)[C@H]2O)C(C)(C)[C@@H]4CC=C3[C@]2(C)C[C@@H]3OC4(C[C@@H](C)[C@@H]3[C@@]12C)OC(O)C1(C)OC41 (stereo partly drawn) [Cimicifugoside],109%
13,O=C(O)c1ccc(CN2CCC(CN[C@@H]3C[C@H]3c3ccccc3)CC2)cc1,92.3%
14,CN1C(N)=N[C@](C)(c2cc(NC(=O)c3ccc(F)cn3)ccc2F)CS1(=O)=O [Verubecestat (MK-8931)],88.9%
15,O=C[C@H](O)[C@@H](O)[C@H](O)CO [Xylose],90.4%
16,COc1ccc(CCNCC(O)COc2cccc(C)c2)cc1OC (stereo not drawn) [Bevantolol hydrochloride],82.8%
17,C/C=C1\[C@H]2C=C(C)C[C@]1(N)c1ccc(=O)[nH]c1C2 [(-)-Huperzine A (HupA)],103%
18,COC(=O)CCC(C)C1CCC2C3C(O)CC4CC(O)CCC4(C)C3CC(O)C12C (stereo not drawn) [Methyl Cholate],104%
19,Cc1cccc(C)c1NC(=O)c1cc(S(N)(=O)=O)c(Cl)cc1O [Xipamide],103%
20,Cn1nnc2c(C(N)=O)ncn2c1=O [Temozolomide],94.5%
21,COc1ccc(Oc2cc(NCCC(F)(F)F)c3ncc(-c4ccc(C(=O)NC5CC5)c(C)c4)n3n2)c(F)c1F,67.6%
22,NC(=O)Cc1c[nH]c2ccccc12 [Indole-3-acetamide],98%
23,COc1ccc(CC(=O)O)cc1OC [Homoveratrumic acid],89.2%
24,COc1ccc2c(c1O)-c1c(O)c(OC)cc3c1[C@H](C2)[N+](C)(C)CC3 [Magnoflorinechloride],99.4%
25,CC(c1cc2ccccc2s1)N(O)C(N)=O (stereo not drawn) [Zileuton],94.3%
26,Cc1c(C(=O)N2CCOc3ccc(-c4ccc(N)nc4)cc3C2)ccc(S(C)(=O)=O)c1F,81.4%
27,CC(C)(Oc1ccc(Cl)cc1)C(=O)OCCOC(=O)c1cccnc1 [Etofibrate],93.2%
28,COc1cc(-c2oc3cc(O)cc(O)c3c(=O)c2OC2OC(COC3OC(C)C(O)C(O)C3O)C(O)C(O)C2OC2OC(C)C(O)C(O)C2O)ccc1O (stereo not drawn) [Typhaneoside],93.9%

# Same assay, conditions: 10 µM; SRSF2 genotype: SRSF2 wt/wt
row,SMILES,cell viability
1,Cc1ccc2nc(NC(=O)CSc3nc4c(c(=O)n3-c3ccccc3)SCC4)sc2c1,98.9%
2,COC(=O)C1=C(C)NC(C)=C(C(=O)OCCN(C)Cc2ccccc2)C1c1cccc([N+](=O)[O-])c1 (stereo not drawn) [Nicardipine HCl],91.3%
3,O=C(O)c1cccnc1Nc1cccc(C(F)(F)F)c1 [Niflumic acid],97.8%
4,Cc1cc(Nc2cc(N3CCN(C)CC3)nc(/C=C/c3ccccc3)n2)n[nH]1 [ENMD-2076 L-(+)-Tartaric acid],30.7%
5,CC(C)[C@H]1CC[C@H](C(=O)N[C@H](Cc2ccccc2)C(=O)O)CC1 [Nateglinide (Starlix)],101%
6,O=C1C[C@@H](c2ccc(O)cc2)Oc2cc(O)cc(O)c21 [Naringenin],107%
7,C=CC(=O)N1CCC[C@@H](n2nc(-c3ccc(Oc4ccccc4)cc3)c3c(N)ncnc32)C1,89.1%
8,CC(=O)OC(CC(C)C1=C2CC(O)C3C4(C)CCC(=O)C(C)(C)C4CCC3(C)C2(C)CC1)C1OC1(C)C (stereo not drawn) [Alisol B Acetate],55.6%
9,CC(=O)Nc1cccc2c1c(Sc1ccc(Cl)cc1)c(C)n2CC(=O)O,112%
10,Cc1cc(NS(=O)(=O)c2ccc(N)cc2)no1 [Sulfamethoxazole sodium],110%
11,C[C@@H]1O[C@@H](O[C@H]2[C@H](Oc3cc(O)c4c(c3)O[C@H](c3ccc(O)cc3)CC4=O)O[C@H](CO)[C@@H](O)[C@@H]2O)[C@H](O)[C@H](O)[C@H]1O [Naringin (Naringoside)],107%
12,C[C@]12CC[C@H](O)CC1=CC[C@@H]1[C@@H]2CC[C@]2(C)C(n3cnc4ccccc43)=CC[C@@H]12 [Galeterone (TOK-001)],81.9%
13,COc1cc(C(=O)N(CCCc2ccccc2)Cc2ccc(CC(=O)O)cc2)cc(OC)c1C,109%
14,Oc1ccc(OC2CCCCO2)cc1 (stereo not drawn) [Deoxyarbutin],93.3%
15,NS(=O)(=O)c1ccccc1 [Benzenesulfonamide],109%
16,COc1ccc([C@@H]2CC(=O)c3c(O)cc(O[C@@H]4O[C@H](CO)[C@@H](O)[C@H](O)[C@H]4O[C@@H]4O[C@@H](C)[C@H](O)[C@@H](O)[C@H]4O)cc3O2)cc1 [Poncirin],104%
17,CC(=O)Oc1cc(C(F)(F)F)ccc1C(=O)O [Triflusal],101%
18,OC1OC[C@@H](O)[C@@H](O)[C@@H]1O (stereo partly drawn) [D(-)-Arabinose],109%
19,CC[C@@H]([C@H](C)O)n1ncn(-c2ccc(N3CCN(c4ccc(OC[C@@H]5CO[C@@](Cn6cncn6)(c6ccc(F)cc6F)C5)cc4)CC3)cc2)c1=O [Posaconazole],59%
20,Nc1nc(-c2nn(Cc3ccccc3F)c3ncccc23)ncc1C1CC1,101%

row,SMILES,cell viability
1,COc1cc2c(cc1OC)[C@@H](Cc1ccc(O)c(Oc3cc4c(cc3OC)CCN(C)[C@@H]4Cc3ccc(O)cc3)c1)N(C)CC2 [Liensinine],74.6%
2,NC(=O)c1cnccn1 [Pyrazinamide (Pyrazinoic acid amide)],114%
3,CC(C)(C)NS(=O)(=O)c1cncc(-c2cc(F)c3nc(N)nn3c2)c1,93.9%
4,CC(=O)O[C@@H]1C[C@@]23C[C@@]24CC[C@H](O[C@@H]2OC[C@@H](O)[C@H](O)[C@H]2O)C(C)(C)[C@@H]4CC=C3[C@]2(C)C[C@@H]3OC4(C[C@@H](C)[C@@H]3[C@@]12C)OC(O)C1(C)OC41 (stereo partly drawn) [Cimicifugoside],111%
5,O=C(O)c1ccc(CN2CCC(CN[C@@H]3C[C@H]3c3ccccc3)CC2)cc1,91%
6,CN1C(N)=N[C@](C)(c2cc(NC(=O)c3ccc(F)cn3)ccc2F)CS1(=O)=O [Verubecestat (MK-8931)],96.1%
7,O=C[C@H](O)[C@@H](O)[C@H](O)CO [Xylose],96.1%
8,COc1ccc(CCNCC(O)COc2cccc(C)c2)cc1OC (stereo not drawn) [Bevantolol hydrochloride],93.4%
9,C/C=C1\[C@H]2C=C(C)C[C@]1(N)c1ccc(=O)[nH]c1C2 [(-)-Huperzine A (HupA)],103%
10,COC(=O)CCC(C)C1CCC2C3C(O)CC4CC(O)CCC4(C)C3CC(O)C12C (stereo not drawn) [Methyl Cholate],112%
11,Cc1cccc(C)c1NC(=O)c1cc(S(N)(=O)=O)c(Cl)cc1O [Xipamide],113%
12,Cn1nnc2c(C(N)=O)ncn2c1=O [Temozolomide],94.2%
13,COc1ccc(Oc2cc(NCCC(F)(F)F)c3ncc(-c4ccc(C(=O)NC5CC5)c(C)c4)n3n2)c(F)c1F,77.1%
14,NC(=O)Cc1c[nH]c2ccccc12 [Indole-3-acetamide],100%
15,COc1ccc(CC(=O)O)cc1OC [Homoveratrumic acid],98.9%
16,COc1ccc2c(c1O)-c1c(O)c(OC)cc3c1[C@H](C2)[N+](C)(C)CC3 [Magnoflorinechloride],103%
17,CC(c1cc2ccccc2s1)N(O)C(N)=O (stereo not drawn) [Zileuton],99.2%
18,Cc1c(C(=O)N2CCOc3ccc(-c4ccc(N)nc4)cc3C2)ccc(S(C)(=O)=O)c1F,76.9%
19,CC(C)(Oc1ccc(Cl)cc1)C(=O)OCCOC(=O)c1cccnc1 [Etofibrate],100%
20,COc1cc(-c2oc3cc(O)cc(O)c3c(=O)c2OC2OC(COC3OC(C)C(O)C(O)C3O)C(O)C(O)C2OC2OC(C)C(O)C(O)C2O)ccc1O (stereo not drawn) [Typhaneoside],106%
